Most compounds without a hit are left out; they make up all but 3.5% or so of the library.
MITF primary: MITF inhibitors, primary screen, biochemical, AlphaScreen, human. AID 1259374, 2018. AlphaScreen MITF homodimerization, bead proximity signal. inhibition, % at 2.6 µM. Microphthalmia-associated transcription factor (Homo sapiens), O75030. 0.91% of 650,000 active; in the data active means inhibition above about 50%;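 further: 0% = vehicle wells with protein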
GPR151 ag: activators of human GPR151, primary screen, cell-based, PathHunter beta-arrestin, luminescence; G-protein coupled receptor 151 (Homo sapiens), Q8TDV0; PathHunter beta-arrestin GPR151 cells; activation, % at 11.2 µM; 1% of 650,000 active; AID 1508602, 2020; in the data active means activation above about 4.9%;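 further: 0% = median of compound wells and 100% = cells with positive control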
TEAD-YAP block: TEAD-YAP interaction inhibition, primary screen, TEAD-YAP interaction inhibitor project, luminescence, HEK-TIYL cells | TEAD-Gal4/YAP UAS-luciferase luminescence | 1.4% of 640,000 active | AID 1259422, 2018 | inhibition, % at 9.12 µM; in the data active means inhibition above about 32%;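 further: 0% = median of test compound wells and 100% = reference inhibitor wells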
FBW7 act: FBW7 E3 ligase activators, primary screen, biochemical, AlphaScreen, human. 0.13% of 650,000 active. AlphaScreen FBW7–phospho-cyclin E peptide binding, activator screen. normalized activity (activation), % at 26.1 µM; in the data active means normalized activity above about 1.9%;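 further: purified mutant Fbw7 with reduced substrate affinity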
Target sequence (Q969H0 whole entry, looked up): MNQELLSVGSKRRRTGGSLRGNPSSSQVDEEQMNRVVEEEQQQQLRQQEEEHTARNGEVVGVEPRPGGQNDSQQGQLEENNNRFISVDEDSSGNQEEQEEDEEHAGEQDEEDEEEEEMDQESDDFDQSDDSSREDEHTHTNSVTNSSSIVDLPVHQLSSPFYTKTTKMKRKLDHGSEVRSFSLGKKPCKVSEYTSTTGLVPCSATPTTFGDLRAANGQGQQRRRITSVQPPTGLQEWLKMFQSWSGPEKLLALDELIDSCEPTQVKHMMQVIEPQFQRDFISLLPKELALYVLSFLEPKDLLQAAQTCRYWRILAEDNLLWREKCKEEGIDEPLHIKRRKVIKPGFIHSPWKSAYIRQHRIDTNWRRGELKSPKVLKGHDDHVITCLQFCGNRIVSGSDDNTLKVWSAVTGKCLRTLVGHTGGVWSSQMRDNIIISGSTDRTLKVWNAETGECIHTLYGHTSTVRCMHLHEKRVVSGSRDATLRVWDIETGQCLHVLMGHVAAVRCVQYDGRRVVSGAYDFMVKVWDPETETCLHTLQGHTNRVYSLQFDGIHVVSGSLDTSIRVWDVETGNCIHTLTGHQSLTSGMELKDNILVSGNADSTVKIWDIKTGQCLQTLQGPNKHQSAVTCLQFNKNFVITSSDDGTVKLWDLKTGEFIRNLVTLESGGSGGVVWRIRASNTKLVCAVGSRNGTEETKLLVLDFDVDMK
GPR151 conf act: GPR151 activators, triplicate retest, confirmation, cell-based, PathHunter beta-arrestin, luminescence. shares compounds with GPR151 ag. GPR151 PathHunter beta-arrestin cells, 90 min; % of EA-reagent control over plate median. activation, % at 11.2 µM. 6,700 tested, under 10 active;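 active means mean percent activation across replicates above the confirmation screen cutoff of 4.91%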
GPR119 counter: GPR119 activators in beta-arrestin cells, counter-screen for GPR151 activator project, cell-based, PathHunter beta-arrestin, luminescence, triplicate; shares compounds with GPR151 ag; 90 min; 0 = compound-well median, 100 = enzyme-acceptor control; activation, % at 11.2 µM; 0.3% of 6,700 active; AID 1508611, 2020;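 active means mean percent activation in the counterscreen above 29.09%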;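 further: counterscreen on off-target GPR119 to flag nonselective hits from the GPR151 activator screen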
The depositor's hits bear a star; x = not tested or not shown.

SMILES	MITF primary	GPR151 ag	TEAD-YAP block	FBW7 act	GPR151 conf act	GPR119 counter
O=C(Cn1cc(/C=C/c2nc(O)c([N+](=O)[O-])c(=O)[nH]2)c2ccccc21)Nc1ccc(F)cc1	14	5.5*	9	0	0	2
Cc1ncn(-c2ccc(Nc3nccc(-c4ccc(S(C)(=O)=O)c(N5CCCC(O)C5)c4)n3)cc2)n1 (centres undefined)	6	0	2	0	x	x
COCCCNC(=O)c1cc2c(=O)n3cccc(C)c3nc2n(CCOC)c1=N	27	6.6*	5	0	0	-1
CCN(CCn1cccn1)c1nc2nonc2nc1NCc1ccccc1	8	6.5*	-4	0	0	2
COc1ccccc1-c1cc(NC(=NCc2ccco2)SC)n[nH]1	9	6.4*	50*	0	1	1
CN(C)CCC(Oc1ccc(F)cc1)c1ccc(S(C)(=O)=O)cc1 (centres undefined)	34	5.6*	6	0	0	10
O=C(Cc1ccc(Cl)cc1)Nc1ccc(C(=O)N2CCCCC2)cc1	1	1	-22	0	x	x
N#Cc1cc2cc3c(cc2nc1SCC(=O)c1ccc2c(c1)OCCO2)OCCO3	-1	0	-10	0	x	x
Cc1ccccc1NC(=O)C1C2C=CC(C3CC23)C1C(=O)O (centres undefined)	17	0	-7	0	x	x
COc1ccccc1C(=O)COC(=O)C1(C)CC1(Cl)Cl (centres undefined)	-2	7.6*	-31	0	2	13
O=C(CSc1nc2ccccc2[nH]1)Nc1ccc(Cl)cc1	14	0	-9	1	x	x
CCOC(=O)CNS(=O)(=O)Cc1ccccc1	20	6.8*	4	1	0	-7
CCOC(=O)C1CCCN(S(=O)(=O)c2cc(C(=O)Nc3ccc(CC)cc3)ccc2F)C1 (centres undefined)	10	0	1	1	x	x
CCN1CCCC1CNC(=O)NC1CC(=O)N(c2ccc(C)c(C)c2)C1 (centres undefined)	4	7.0*	-13	-1	0	3
O=C(NCCc1ccccc1)NCC1CN(c2ccccc2)C(=O)O1 (centres undefined)	-6	-2	1	0	x	x
Cc1ccc(C)c(/C=N/NC(=O)CN2CCSCC2)c1	43	1	-2	0	x	x
CC(C)(C)c1cc(N)n(-c2ccc([N+](=O)[O-])cc2)n1	7	0	-6	0	x	x
O=C(NC1CCCCC1)c1ccc(-n2cccc2)cc1	19	5.8*	-44	0	0	-3
COc1cc(-c2nc3ccccc3c(=O)n2OC(=O)c2ccccc2Cl)cc(OC)c1OC	22	1	0	0	x	x
CCCOc1c(Br)cc(C(=O)Nc2sccc2C#N)cc1OC	-15	-1	5	0	x	x
COc1ccc(C(=O)c2sc3nc(C)cc(-c4cccs4)c3c2N)cc1OC	-17	6.9*	-5	0	-1	9
O=C(COC(=O)c1cc(S(=O)(=O)N2CCOCC2)c(Cl)cc1Cl)c1ccccc1	14	0	3	0	x	x
CC(C)(C)c1nn2cnnc2n(/N=C/c2ccccc2O)c1=O	10	5.9*	1	0	-1	-6
CN(C(=O)CN(C)S(=O)(=O)c1ccc2ccccc2c1)c1ccccc1	0	0	-1	0	x	x
COCCn1c(=O)[nH]c2nc(-c3cnn(C)c3)cnc21	-7	-1	-6	0	x	x
SMILES	MITF primary	GPR151 ag	TEAD-YAP block	FBW7 act	GPR151 conf act	GPR119 counter
O=[N+]([O-])c1ccccc1-c1cnn(-c2ccc(F)cc2F)c1	15	5.9*	-37	1	-2	-19
COc1ccc(-c2cc(C(=O)N(C)Cc3ccccc3)on2)cc1OC	-5	5.9*	-10	0	0	0
COc1cccc(NC(=O)N2CCNCC2)c1	2	23*	-7	0	-1	-14
CC(=O)Nc1cccc(-c2cnc3ccc(NC4CCOCC4)nn23)c1	-8	4.9*	8	0	0	1
O=C1CCC(c2ccccc2)=NN1c1ccccn1	10	1	-11	0	x	x
COc1ccc(CN2CCCC(O)C2)cc1OC (centres undefined)	45	1	11	0	x	x
O=[N+]([O-])c1ccc(N=Cc2ccccc2)cc1	-3	3	0	0	x	x
O=c1cc(CSc2nc3ccccc3c3nc4ccccc4n23)nc2ccc(Cl)cn12	-3	0	2	0	x	x
COc1ccc(-c2cc(C(=O)Nc3cnn(Cc4ccc(F)cc4)c3)no2)cc1OC	-3	9.9*	6	0	0	-4
Cc1ccc(OCC(=O)c2ccc(O)cc2O)cc1	2	-7	-4	0	x	x
NC(=O)CN1CCCC1=Nc1ccccc1	-4	-1	0	0	x	x
Cc1ccc(F)cc1Nc1nc2ccccc2n2c(C)nnc12	-2	1	-7	0	x	x
Cc1ccc(C(=O)C2=C(O)C(=O)N(CCN3CCOCC3)C2c2ccccn2)o1 (centres undefined)	27	7.9*	5	0	0	-1
COCCCNC(=O)C1CCC(Cn2c(=O)c3sccc3n(Cc3cccc(C)c3)c2=O)CC1 (centres undefined)	5	5.3*	-5	0	0	-10
Cc1ccccc1N/N=C1/COC(C)(C)CC1=O	10	0	-17	0	x	x
O=C(Nc1nn2c(-c3cccs3)nnc2s1)c1ccccc1	9	-2	9	0	x	x
O=c1nc(/C=C/c2ccc(-c3cccc(F)c3)o2)cc(C(F)(F)F)[nH]1	-1	-1	10	0	x	x
Nc1nonc1-n1nnc(C(=O)N/N=C/c2ccco2)c1CN1CCc2ccccc21	-5	11*	-7	0	0	2
